Laboratory results: ChEMBL document CHEMBL3988442, “University of Dundee, Small-Polar-MMV Screening Library” (2021)
About 13,000 (27%) of roughly 48,000 compounds showed an effect of 50% or more. The list shows a part of the results.

system: Wolbachia pipientis; assay: Anti-Wolbachia Cell-Based Screen; assay type: functional; set-up: scale not given: in the data most compounds retested in dose-response had high values; details: 5 µM

SMILES | Percent Effect
CN(C1CCCCC1)S(=O)(=O)N1CCN(Cc2ccon2)CC1 | -9.326%
Cc1ncncc1-c1ccnc(N(C)C)n1 | 99.71%
CCN(Cc1nccn1C)C(=O)c1ccc(NCc2ccc(C)o2)nc1 | 12.06%
CN(C)c1nc2c(c(N3CCC(O)CC3)n1)CN(CC(C)(C)C)CC2 | 3.405%
O=C(O)C(F)(F)F.O=C1NC(c2ccccc2)=N[C@@]12CC[C@@H]1CN(CC3CC3)C[C@@H]12 | 1.711%
CCc1nc(C2CCCN2C(=O)c2ccc(=O)n(CC)n2)no1 (stereo not drawn) | -10.47%
CC(=O)NC1CCN(c2nc(N)nc3c2CCCC3)C1 (stereo not drawn) | 13.41%
CCc1c(C)nc2n(c1=O)CC(C(=O)Nc1ccccc1C)CS2 (stereo not drawn) | 112.9%
CC(NCc1ccccn1)c1cc2c(cc1Br)OCCO2 (stereo not drawn) | 9.612%
CCC(CO)N(Cc1ccc(F)cc1)Cc1c(C)nn(C)c1Cl (stereo not drawn) | 108.6%
COc1ccc(CN(C)Cc2nc3c(cnn3C)c(=O)[nH]2)cc1OC | 10.06%
CC(C(=O)NCC(C)(C)c1ccc(Br)cc1)n1cncn1 (stereo not drawn) | 77.11%
CC(C)n1cc(CN2CCCN(C(=O)c3cccn3C)CC2)cn1 | 7.673%
COc1ccc(CNC(=O)CCn2cc(C)cn2)cc1C | -6.428%
COc1ncccc1C(=O)N1C[C@@H]2COC[C@]2(CN(C)C)C1.O=C(O)C(F)(F)F.O=C(O)C(F)(F)F | -15.94%
CN(Cc1cc(C(C)(C)C)n[nH]1)C(=O)c1ccccc1C1CCNC1 (stereo not drawn) | 27.35%
Cc1cnc(N2CCC3(CC2)CC3CNC(=O)C2CCC2)nc1.O=C(O)C(F)(F)F (stereo not drawn) | -2.894%
CSCC(=O)N1CCOC(c2nc(C(C)(C)C)n[nH]2)C1 (stereo not drawn) | 103.9%
COCCN(Cc1sccc1C)c1nc(C)nc2sccc12 | -3.328%
CCOc1cc(C(=O)N2CCCC(c3nc(C)c(C)s3)C2)ccn1 (stereo not drawn) | 118.9%
Cc1nc(N2CCCC2)nc2c1CCN(Cc1ccsc1)CC2.O=C(O)C(F)(F)F | 4.858%
O=C(c1ccc(Cn2cc(Br)cn2)cc1)N1CCOCC1 | -22.08%
Cc1cc(CNC(=O)c2cc(COc3cncc(Cl)c3)on2)n[nH]1 | -4.866%
CC(=O)c1cnc(NCC2OCCc3ccccc32)nc1C (stereo not drawn) | 8.592%
COc1ccc2nc3n(c2c1)[C@@H](CNC(=O)c1cncnc1)COC3 | -25.15%
N#Cc1ccc(CNCC2CCN(CCO)CC2)cc1 | -8.382%

SMILES | Percent Effect
CC(C1CC1)N(C(=O)NCCCn1nc2ccccn2c1=O)C1CC1 (stereo not drawn) | -19.29%
CCn1c(C2CCCN(Cc3cccc4cnccc34)C2)nn(C)c1=O (stereo not drawn) | 3.036%
COc1cccc(C(O)CN2CCN(c3cccc(C)c3)CC2)c1 (stereo not drawn) | 140.6%
Fc1ccccc1CC1CCN(Cc2nccs2)CC1 | 9.425%
Cc1ccc(C(=O)N2CCC(O)(CN3CCc4ccccc4C3)C2)s1 (stereo not drawn) | 99.66%
CC1(C)CN(Cc2cc(C3CCCCC3)no2)CC[C@]1(C)O | 3.04%
COc1cccc(-c2nccnc2C2CCN(C(C)=O)CC2)c1 | -11.4%
Cc1cnn(CC2CCCN2Cc2cc(=O)n3cc(C)ccc3n2)c1 (stereo not drawn) | 11.19%
Cc1ccc(F)c2c1CCCN2C(=O)c1cn(CC(=O)N(C)C)nn1 | 122.6%
CN1CCC(N2CCN(C(C(=O)O)c3cccc4c3OCC4)CC2)CC1 (stereo not drawn) | -2.868%
O=c1c(CN2CCSCC2)coc(O)c1CN1CCCC1 | 112.9%
Cc1cncnc1C1CCN(CC(N)=O)CC1 | 132.7%
O=C(NCc1ccco1)[C@@H]1CC[C@@H]2[C@@H](CCN2CC2CC2)O1.O=C(O)C(F)(F)F | -3.769%
CCS(=O)(=O)N1CCC(NCC2CNc3cc(C)nn3C2)CC1 (stereo not drawn) | -5.639%
O=C(NC1CCOCC1)c1cccc(C2CCCNC2)c1 (stereo not drawn) | 85.12%
CN1CCCC1(CCCc1cccnc1)C(=O)NCc1nccn1C (stereo not drawn) | 97.51%
Nc1ncccc1CN1CCCn2nc(CCC(=O)NC3CC3)cc2C1 | 172.9%
COc1c(C2CCCN2C(=O)c2cccnc2N(C)C)c(C)nn1C (stereo not drawn) | 107.7%
CCn1c(C)cc(C(=O)N2CCCC(n3nc(C)nc3C)C2)c1C (stereo not drawn) | -3.865%
CC(C)c1ccc(-n2cc(O)c(C(=O)O)n2)cc1 | 3.312%
CCCn1nc2c(cc1=O)CN(Cc1ncc(C(C)(C)C)o1)CC2 | 7.183%
COc1c(CNC2CCc3cc(F)ccc32)c(C(C)C)nn1C (stereo not drawn) | 97.63%
COCC(=O)N1CCCC2(COCCN(CCN(C)C)C2)C1.O=C(O)C(F)(F)F.O=C(O)C(F)(F)F (stereo not drawn) | -43.45%
Cn1ccc(C(=O)N2CCN(CCc3ccccc3)CC2)cc1=O | -2.355%
CCc1ocnc1C(=O)Nc1ccc2ccn(CCN(C)C)c2c1 | -13.13%
Cc1cc(N2CCc3c(nc(C(C)C)n3C)C2)nc(N)n1 | 12.43%

SMILES | Percent Effect
COc1ccccc1CNC(=O)Cn1ncc2c1c(C)nn2C | 14.16%
CCCN1CCC(c2nc3ccc(-c4ccccc4)cn3n2)CC1.O=C(O)C(F)(F)F | 132.6%
COCc1ncc(CN2CCC(Oc3ccccc3OC)CC2)cn1 | 3.684%
CCn1ccc(-c2cc(NCCCOc3cccc(C)c3)nc(C)n2)n1 | 179.6%
CCOCC(=O)Nc1cc(-c2cccc(F)c2F)n[nH]1 | 91.5%
CCN(Cc1cccc(-c2ccncc2)c1)S(N)(=O)=O | -1.235%
CC(=O)N1CCCC(C(=O)Nc2ccccc2Cc2ccccc2)C1 (stereo not drawn) | 4.475%
Cc1ccccc1N1CCCN(c2ccncn2)CC1 | -18.24%
O=S(=O)(NCc1ccccc1Cn1cncn1)C1CCCC1 | 4.456%
COC(=O)c1ccc(Cn2nc(C)cc2C)c(OC)c1 | -3.306%
O=C(N[C@]12CC1CN(C(=O)c1ccco1)C2)c1cccc(F)c1 (stereo partly drawn) | -50.8%
CCC(=O)Nc1ccc(F)c(S(=O)(=O)NC(C)(C)C)c1 | -7.233%
CS(=O)(=O)N1CCC(C(=O)N2CCN(Cc3cccc(Cl)c3)CC2)CC1 | -5.012%
Cc1ccc(C(=O)Nc2ccc(N3CCCC3)cn2)cc1C | -19.47%
Cc1ccc(-c2cc(C(=O)N(C)Cc3noc4c3CCCC4)[nH]n2)o1 | 119%
CCC1=N[C@@]2(CC[C@@H]3CN(C(=O)NCC(C)C)C[C@@H]32)C(=O)N1CCOC | 5.071%
COC(=O)CCNC(=O)c1cc(Br)c2c(c1)OCCO2 | -24.52%
CN1C(=O)CO[C@H](c2ccc(NC(=O)Cc3cccs3)cc2)[C@H]1CO | -17.64%
CC(C)NC(=O)c1nc(Cn2c(C(F)F)nc3ccccc32)no1 | 117.9%
COC(=O)c1cccc(C(=O)N2CCN(c3cc(C)ccc3C)CC2)n1 | 123.5%
CCc1csc(C2CCCN(C(=O)c3ccc(OC)nn3)C2)n1 (stereo not drawn) | 3.799%
COc1ccc2c(c1)OCC(CNC(=O)CCc1c(C)n[nH]c1C)C2 (stereo not drawn) | 2.391%
CN(CCCc1ccccc1)C(=O)CCc1nc(-c2nnc[nH]2)no1 | -15.35%
O=C(Cn1ncc(N2CCNCC2)cc1=O)NCCc1ccc(F)cc1 | -10.43%
O=C(c1cnc2[nH]c(=O)[nH]c(=O)c2c1)N1CCCC1C1CCCCC1 (stereo not drawn) | 5.907%
CCc1ccc(CN(CC)Cc2ccc(S(=O)(=O)NC)cc2)cc1 | -10.93%

SMILES | Percent Effect
CCN(CC)CC(=O)NCCc1csc(N2CCCC2)n1 | 7.841%
CCOc1ncccc1C(=O)NC1CCCN(c2ncccn2)C1 (stereo not drawn) | 120.7%
COCCCn1c(CN2CCCC(O)C2)cnc1S(=O)(=O)C1CCCC1 (stereo not drawn) | -2.252%
O=C(NCCNC(=O)C1CCCCC1)NCCn1cccc1 | 0.3641%
Cc1noc(C)c1CN(C)Cc1nc(N)c2ccccc2n1 | -15.35%
O=CO.c1nc(CN2CCCC(Cc3ccc(NC4CCCC4)nn3)C2)c[nH]1 (stereo not drawn) | 168.2%
Cc1cnc(CNC(=O)NCc2cccnc2N(C)C)s1 | -3.719%
CCCc1ccc(C(=O)N2CCn3c(nnc3C(C)C)C2)cc1 | 1.679%
COCCSc1ccc(C(C)NC(=O)Nc2cccnc2)cc1 (stereo not drawn) | -3.032%
CCc1nnc2n1CCN(C(=O)c1cc3ccccc3[nH]1)C2 | 108.3%
CCCC(C#N)NC(=O)COC1CCCCC1 (stereo not drawn) | -4.378%
CCCc1cc(=O)[nH]c2nnc(SCC(C)=O)n12 | 15.46%
CCc1nc2n(n1)CC(NCc1nc3ccccc3o1)CC2 (stereo not drawn) | -13.4%
CN1CCCCC1c1nc(Cc2cccc(F)c2)no1 (stereo not drawn) | -5.711%
Cc1nn(C)c(C)c1-c1cnc(CC2CCNC2)cn1 (stereo not drawn) | 90.84%
CCOCc1ncn2c1CN(S(=O)(=O)c1ccc(C)cc1)CC2 | 1.086%
CCc1cc(C)c(C(=O)N2CCCC(c3nnn[nH]3)C2)o1 (stereo not drawn) | 6.83%
NC(=O)c1cnc(NC(=O)CCc2ccco2)c(Cl)c1 | -8.08%
Cc1ccc(CN2CCC3(CC2)CN(c2ccccc2)C(=O)CO3)o1.O=C(O)C(F)(F)F | 119.8%
CCN1CCn2c(C)cnc2C12CCN(C(=O)c1cscn1)CC2.O=C(O)C(F)(F)F.O=C(O)C(F)(F)F | 113.9%
O=C(NCCc1cccnc1)NCCc1cccs1 | -0.2291%
N#Cc1ccc(CN2CC3(CCCCN3c3cccnc3)CC2=O)cc1.O=C(O)C(F)(F)F (stereo not drawn) | -4.907%
O=C(Cc1ccccc1)NC[C@H]1Cn2ccnc2CO1 | -7.774%
OC1(CN2CCCC2)CCCN(c2ncnc3[nH]cnc23)C1 (stereo not drawn) | -10.69%
CCNC(=O)[C@@H]1C[C@@H](NC(=O)c2ccc(C)cc2O)CN1CCCSC | 82.24%
